The list shows a part of the results. Unmarked numbers belong to inactive results.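 Rule for the calls: active = at least twofold enzyme activation in any of six single-dose repeats, which the averaged readout prints as negative percent; inactive = the rest.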
Molecular target: Intestinal-type alkaline phosphatase (Homo sapiens) (UniProt P09923)
Assay: enhancement of intestinal alkaline phosphatase activity – biochemical, luminescence, single concentration, uHTS hits, confirmation (AID 434926)
Conditions: purified IAP, CDP-Star luminescence, 30 min; at 8.3 µM; active compounds read low

Chain of Intestinal-type alkaline phosphatase (Homo sapiens) (P09923 whole entry, looked up): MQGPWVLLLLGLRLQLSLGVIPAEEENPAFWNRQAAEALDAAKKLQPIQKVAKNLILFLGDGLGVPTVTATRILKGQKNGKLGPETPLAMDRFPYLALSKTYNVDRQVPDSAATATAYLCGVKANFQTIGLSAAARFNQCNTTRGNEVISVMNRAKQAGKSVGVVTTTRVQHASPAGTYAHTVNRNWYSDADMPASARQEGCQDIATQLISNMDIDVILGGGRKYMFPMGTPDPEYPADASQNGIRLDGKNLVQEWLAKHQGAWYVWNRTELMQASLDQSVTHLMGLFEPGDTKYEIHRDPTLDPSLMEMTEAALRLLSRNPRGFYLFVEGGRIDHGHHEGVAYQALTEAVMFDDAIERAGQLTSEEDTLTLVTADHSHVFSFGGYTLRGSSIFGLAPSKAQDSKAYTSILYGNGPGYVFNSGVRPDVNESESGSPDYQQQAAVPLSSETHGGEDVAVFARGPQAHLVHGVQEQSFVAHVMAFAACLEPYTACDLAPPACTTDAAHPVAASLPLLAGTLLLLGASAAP

| Structure (SMILES) | activation (%Activity, negative = activation) [%] |
| --- | --- |
| CN(c1ccccc1)c1ccc([N+](=O)[O-])c2nonc12 | -1.35 |
| COc1ccccc1N=Nc1c(O)[nH]c(=S)[nH]c1=O | 4.66 |

Source: PubChem BioAssay AID434926 (Sanford-Burnham Center for Chemical Genomics, 2010)
